Shiga toxin inh: blocks Shiga toxin action in Vero cells; Vero cells, Shiga toxin protein synthesis inhibition reporter; inhibition, % at 38.7 µM; 290,000 tested, 9.2% active; AID 2315; in the data active = inhibition mostly above about 28%, no sharp cut-off; inactive = mostly below about 43%; note: 0% is about no effect
SARS PLP yeast: blocks SARS-CoV papain-like protease in a yeast assay; Potency, µM (doses to about 32.9 µM), for the others: at the highest dose activity, positive = growth rescue, hits mostly activators; AID 485353; 330,000 tested, 0.19% active; S. cerevisiae expressing SARS-CoV PLpro, growth rescue; calls by dose curve; note: potency is the fitted concentration of half-maximal effect; 0% is about no effect; nearly all actives have a fitted effect of over 55% in size
AMA1 RON2 block: inhibitors of Plasmodium falciparum AMA1-RON2 interaction; AlphaScreen AMA1-biotinylated RON2 peptide binding; Potency, µM (top dose mostly 58.2 µM), for the others: at the highest dose activity change, negative = inhibition, usual class: inhibitors; 360,000 tested, 0.2% active; AID 720542;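 note: potency is the fitted concentration of half-maximal effect; 0% = vehicle wells and -100% = peptide control; nearly all actives have a fitted effect of over 45% in size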
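AMA1 (3D7) with his tag at 25 nM final met compounds first, then biotinylated RON2 peptide at 25 nM; detection used donor plus acceptor beads, 10 µg/mL apiece, read by AlphaScreen after 30 min at room temperature.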
Pf growth 48h: P. falciparum growth inhibition at 48 hours (one generation). 310,000 tested, 5.9% active. Potency, µM (series often up to 28.7 µM), without a hit: at the highest dose activity change, negative = inhibition, most hits filed as inhibitors. P. falciparum luciferase growth in erythrocytes, 48 h; note: potency is the fitted concentration of half-maximal effect; % is set by controls: 0 for no effect and ±100 for the full control effect
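Parasite viability was followed by luminescence of a genomically integrated firefly luciferase. Cultures held 0.1% parasitemia at 2% hematocrit (final), incubated under 5% CO2 at 37 C.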
CHX counter: affects cycloheximide protein synthesis inhibition readout, counter-screen; 300,000 tested, 12% active; max response, %; cell reporter, cycloheximide protein synthesis inhibition counterscreen; AID 2314; in the data active = max response mostly above about 13%, no sharp cut-off; inactive = mostly below about 14%; note: read at 38.3 µM for the half of the compounds with a filed dose; 0% is about no effect
Pf growth 96h: inhibits malaria parasite growth, 96 h | P. falciparum luciferase reporter growth, 96 h | Potency, µM (series often up to 28.7 µM), for the others: at the highest dose activity change, negative = inhibition, most hits filed as inhibitors | 320,000 tested, 6.9% active | AID 504834; note: potency is the fitted concentration of half-maximal effect; % is set by controls: 0 for no effect and ±100 for the full control effect
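Luminescence readout: decreased luciferase signal marks inhibited growth of reporter-expressing P. falciparum in infected red cells (2% hematocrit, 0.05% parasitemia final), exposed to compound two generations (96 h, 37 C, 5% CO2).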
Active calls of the source: *; i = inactive; ? = inconclusive; . = not tested or not shown; [ ] = remark or other dose. Compounds with a hit are over-represented: about 19% of the library has one in this group of screens. Unless noted, calls come from the whole dose curve; as a rule, active = well fitted curve in the direction sought with a large enough effect; inconclusive = small, poorly fitted or top-dose-only effect, or another doubt; inactive = no such curve, though single readings can be large; an effect the other way counts as inactive or inconclusive.

SMILES | Shiga toxin inh | SARS PLP yeast | AMA1 RON2 block | Pf growth 48h | CHX counter | Pf growth 96h
C#CCn1c(=NC(=O)c2ccc(Br)s2)sc2cccc(OC)c21 | 72.7* | -1.1% | -5.1% | ? | 19.4* | ?
O=C(c1cccc(C(F)(F)F)c1)C1CCCN(C(=O)C2CCOCC2)C1 (stereo not drawn) | 3.5 | -0.9% | -7.8% | -10.8% | 14.3* | 5.5%
CC1CCN(S(=O)(=O)c2ccc(C(=O)Nc3ccccn3)cc2)CC1 | . | 2.7% | 2.9% | ? | . | ?
CCC(C)(C)c1ccc(OC(=O)c2cccnc2Cl)cc1 | 124.5* | -3.0% | 23.1% | ? | 38.2* | 27.3%
CCOC(=O)c1c(C)[nH]c(C(=O)CSc2ccccc2)c1C | 53.4* | 0.9% | -3.3% | 127.8% | 43.4* | 220.3%
Cc1ccc(S(=O)(=O)Nc2ccc(NC(=O)c3ccc(F)cc3)cc2)cc1 | -21.4 | 1.3% | -2.9% | ? | -1.1 | 16.9%
CC(=O)c1c(C)[nH]c(C(=O)Nc2nc(-c3ccc(-c4ccccc4)cc3)cs2)c1C | 64.2* | 10.0% | -2.4% | 8.28µM* | 10.9 | 7.38µM*
C=CCn1c(Cc2c[nH]c3ccccc23)n[nH]c1=S | 12.9 | 5.5% | 56.5% | 13.1µM* | 12.3* | -80.4%
O=C(NCCN1CCOCC1)c1ccc2c(c1)N(Cc1ccccc1F)C(=O)c1ccccc1S2(=O)=O | -10.5 | 5.0% | 8.0% | 0.0% | 6.4 | 3.0%
O=c1cc(-c2cccc(F)c2)[nH]c2cc(F)ccc12 | i | . | . | . | -5.3 | .
Cc1ccc(NC(=O)CCn2cccc2)cc1Cl | 4.7 | -9.8% | -8.3% | 0.6% | 10.2 | 56.1%
Nn1c(COc2ccccc2F)nnc1SCC(=O)NC1CCS(=O)(=O)C1 (stereo not drawn) | . | -3.6% | -2.7% | 14.4% | . | 25.2%
Cc1ccc(C)c(C(=O)CN2C(=O)NC3(CCc4ccccc43)C2=O)c1 (stereo not drawn) | . | 0.5% | 7.5% | ? | . | 14.7µM*
Cc1ccc(C(=O)NCCC(=O)NCc2cc(=O)n(C)c(=O)n2C)cc1 | -4.2 | -0.9% | -4.6% | 36.6% | -1.9 | 39.5%
O=C(Nc1ccccc1Cl)OC1CCCCC1 | 99.7* | -1.8% | 54.7% | 37.1% | 21.9 | 50.4%
CN1CCN(c2cnn(-c3ccccc3)c(=O)c2Br)CC1 | 52.7* | -0.8% | -2.9% | 37.3%[5.75 µM] | 29.4* | ?
O=C(NCc1ccccc1)C(c1ccccc1)n1c(C2CC2)nc2ccccc21 (stereo not drawn) | . | . | -12.7% | . | . | .
COC(=O)C(Cc1ccc(O)cc1)NC(=O)C(C)NC(=O)c1ccc(C(C)(C)C)cc1 (stereo not drawn) | 20.5 | -0.8% | 5.5% | -5.7% | 9.4 | -1.3%
Cc1ncc(CO)c(/C=N/NC(=O)c2ccoc2C)c1O | . | 1.8% | 79.1% | ? | . | -5.7%
CCOC(=O)c1sc(=NC(=O)c2ccc(OC)c(OC)c2)n(C)c1C | 85.5* | 0.7% | -2.2% | 9.4% | 37.2 | 10.4%
O=C(C[n+]1cccc(CNC(=O)c2ccc(OC(F)F)cc2)c1)Nc1ccc(F)cc1 | 10.1 | -8.1% | -4.0% | 8.28µM* | -1.6 | 0.738µM*
CC(=O)c1ccc2c(c1)C1C=CCC1C(C(=O)O)N2 (stereo not drawn) | -2.0 | 0.2% | 3.98µM* | 32.9% | 5.1 | 22.1%
O=C(OCc1ccc(F)cc1)c1cccnc1Cl | 25.0 | 11.0% | 29.2% | 18.2% | 9.1 | 6.7%
CCCCc1nnc(SCCSc2nnc(CCCC)n2N)n1N | 21.7 | 8.6% | -14.7% | -11.6% | 5.9 | 13.1µM*
CC(C)(C)c1ccc(C(=O)NCC2CCCN2S(=O)(=O)c2ccccc2)cc1 (stereo not drawn) | . | -8.1% | 0.0% | 9.28µM* | . | 13.1µM*
SMILES | Shiga toxin inh | SARS PLP yeast | AMA1 RON2 block | Pf growth 48h | CHX counter | Pf growth 96h
COc1cccc(C(C)NC(=O)Nc2ccccc2Cl)c1 (stereo not drawn) | 8.6 | 0.0% | -1.5% | ? | 3.9 | 4.1%
O=C1CC2(CCN(C(=O)c3ccc(F)cc3)CC2)Oc2ccccc21 | . | -2.3% | 6.7% | -5.1% | . | 22.5%
O=S(=O)(NCc1cn2ccsc2n1)c1cccs1 | 20.6 | 4.8% | -3.8% | 39.5% | 23.4* | 88.1%
O=C(NCCCN1CCCC1)c1ccc(Cn2c(=S)[nH]c3ccc(Br)cc3c2=O)cc1 | 19.5 | -1.6% | . | 13.1µM* | 6.6 | 22.5%
O=C(/C=C\Nc1ccc(Br)cc1)c1cccnc1 | 75.6* | -1.6% | -11.0%[11.6 µM] | 285.4% | 56.9* | 304.6%
O=C1NC(c2ccccc2)=C(c2nc3ccccc3s2)C(c2ccc(O)cc2)N1 (stereo not drawn) | -9.3 | 6.1% | 2.6% | 2.08µM* | 7.2 | 7.38µM*
S=C(NCc1cccs1)Nc1ccccc1 | 4.5 | 8.3% | -2.4% | 15.7% | -0.5 | -9.0%
CN(C)S(=O)(=O)c1cc(NC(=O)CN2CCN(c3ccccc3O)CC2)ccc1Cl | 0.9 | -3.7% | -2.2% | ? | -2.7 | ?
CCCNC(=O)NC(=O)CSc1ccc2c(c1)OCCO2 | -14.2 | -14.0% | 41.9% | 22.0% | -1.6 | .
Cc1ccccc1-c1noc(-c2ccccc2C(=O)O)n1 | 39.1 | 0.7% | -10.6% | 24.1% | 15.2* | 33.9%
Cn1c(COc2ccccc2O)[n+](C)c2ccccc21 | 4.4 | 0.7% | 1.2% | -10.6% | -4.8 | -18.8%
Cc1ccc(COc2ccc(Br)cc2/C=N/O)cc1 | 58.0 | -20.8% | 11.3% | 188.6% | 30.6* | 398.6%
c1ccc(Cn2cc(CSc3ccccc3)nn2)cc1 | 67.2* | 0.1% | 2.0% | 50.3% | 38.2* | 91.7%
Cc1ccc(OCc2nc(C#N)c(N3CCN(Cc4ccccc4)CC3)o2)cc1 | -4.3 | -9.7% | ? | -25.2% | -3.7 | 28.3%
O=C(O)Cn1nnc(-c2ccc(OCc3ccccc3)cc2)n1 | . | . | -3.8% | . | . | .
CCN1CCN(C(c2ccccc2)c2nnnn2Cc2ccc(OC)cc2)CC1 (stereo not drawn) | -12.7 | -1.4% | -0.3% | 0.9% | -7.9 | 5.22µM*
O=C(Nc1ccc(S(=O)(=O)N2CCCC2)cc1)C1CCN(S(=O)(=O)c2ccc(F)cc2)CC1 | . | -1.0% | 0.5% | 13.1µM* | . | ?
CCc1ccc(C(=O)COC(=O)c2cccnc2Cl)cc1 | 94.8* | -1.3% | 13.8% | 38.8% | 39.2* | 46.7%
CN(c1ccccc1)C(c1ccc(F)cc1)c1nnnn1C1CCCC1 (stereo not drawn) | -11.6 | 14.5% | 7.8% | ? | -0.8 | .
CCN1CCN(c2ccc(S(=O)(=O)N3CCOCC3)cc2NC(=O)c2ccc(Cl)s2)CC1 | . | -2.0% | 45.2% | ? | . | ?

Source: PubChem BioAssay
